# Legend:
# Test in all cases: DAPPL (digital affinity profiling via proximity ligation, sequencing); 10 mM Tris-HCl pH 7.5, 50 mM NaCl, 1 mM DTT, 4% glycerol, room temperature, 30 min; GST-TFs on glutathione beads, 16-mer random dsDNA library, 0.1% formaldehyde crosslink after washing; high values mean tight binding
# FLI1 = biological target: T1, FLI1 (Homo sapiens, UniProt Q01543 1-452); settings: protein: recombinant; tags: N-terminal GST; dsDNA, one strand shown
# T1 sequence: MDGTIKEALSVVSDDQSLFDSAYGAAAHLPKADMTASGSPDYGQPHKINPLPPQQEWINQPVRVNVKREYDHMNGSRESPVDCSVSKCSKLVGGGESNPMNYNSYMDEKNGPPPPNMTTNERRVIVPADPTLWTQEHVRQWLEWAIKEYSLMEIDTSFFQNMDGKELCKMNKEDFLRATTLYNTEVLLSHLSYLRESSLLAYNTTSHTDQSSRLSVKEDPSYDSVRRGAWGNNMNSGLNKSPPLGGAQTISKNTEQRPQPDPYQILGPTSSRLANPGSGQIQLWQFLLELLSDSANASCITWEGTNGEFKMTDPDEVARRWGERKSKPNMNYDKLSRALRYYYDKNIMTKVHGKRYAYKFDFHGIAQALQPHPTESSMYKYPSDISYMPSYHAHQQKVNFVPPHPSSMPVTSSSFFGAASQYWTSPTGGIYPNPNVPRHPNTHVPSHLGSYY
# Procedure, shortened: (§1)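 Human transcription factors fused to GST were expressed in yeast, captured on glutathione beads, given DNA barcodes and pooled with a GST-only negative control. Pools were incubated with 200 nmole of a 16-mer random double-stranded DNA library in Tris/NaCl/DTT/glycerol buffer at room temperature for 30 min. They were then washed, crosslinked with 0.1% formaldehyde, proximity-ligated (BsaI/T4 ligase, 1 h, 37 °C), PCR-amplified and sequenced on an Illumina NextSeq500. Binding signal is each 6-mer's read frequency for a factor divided by its frequency for the GST control.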
# ELK1 = biological target: T2, ELK1 (Homo sapiens, UniProt P19419 1-428); settings: protein: recombinant; tags: N-terminal GST; dsDNA, one strand shown
# T2 sequence: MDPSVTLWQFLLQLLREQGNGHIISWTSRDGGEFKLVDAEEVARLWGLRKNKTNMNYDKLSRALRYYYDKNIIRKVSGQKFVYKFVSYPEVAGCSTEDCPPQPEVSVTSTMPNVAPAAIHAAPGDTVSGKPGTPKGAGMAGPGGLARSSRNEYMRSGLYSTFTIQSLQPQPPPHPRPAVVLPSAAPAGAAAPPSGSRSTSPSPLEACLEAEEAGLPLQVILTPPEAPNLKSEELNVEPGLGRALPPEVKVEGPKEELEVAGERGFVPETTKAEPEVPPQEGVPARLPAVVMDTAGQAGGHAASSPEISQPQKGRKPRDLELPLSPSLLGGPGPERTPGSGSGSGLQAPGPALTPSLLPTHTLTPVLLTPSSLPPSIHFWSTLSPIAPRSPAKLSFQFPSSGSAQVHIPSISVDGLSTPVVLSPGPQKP
# Procedure, shortened: as §1
# GABPA = biological target: T3, GABPA (Homo sapiens, UniProt Q06546 1-454); settings: protein: recombinant; tags: N-terminal GST; dsDNA, one strand shown
# T3 sequence: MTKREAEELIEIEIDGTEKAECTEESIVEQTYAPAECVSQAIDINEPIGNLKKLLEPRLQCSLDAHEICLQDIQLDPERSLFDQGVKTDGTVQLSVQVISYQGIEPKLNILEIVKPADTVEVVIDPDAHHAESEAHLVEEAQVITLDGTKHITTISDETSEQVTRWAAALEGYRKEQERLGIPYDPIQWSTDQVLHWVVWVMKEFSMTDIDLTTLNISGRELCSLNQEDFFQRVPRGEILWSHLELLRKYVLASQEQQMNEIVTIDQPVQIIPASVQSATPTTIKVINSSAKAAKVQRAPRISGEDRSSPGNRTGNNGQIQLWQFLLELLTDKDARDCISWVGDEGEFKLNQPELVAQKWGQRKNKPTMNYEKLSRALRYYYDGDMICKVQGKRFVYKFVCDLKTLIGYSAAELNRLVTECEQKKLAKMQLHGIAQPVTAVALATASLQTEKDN
# Procedure, shortened: as §1
# ERG = biological target: T4, ERG (Homo sapiens, UniProt P11308 1-479); settings: protein: recombinant; tags: N-terminal GST; dsDNA, one strand shown
# T4 sequence: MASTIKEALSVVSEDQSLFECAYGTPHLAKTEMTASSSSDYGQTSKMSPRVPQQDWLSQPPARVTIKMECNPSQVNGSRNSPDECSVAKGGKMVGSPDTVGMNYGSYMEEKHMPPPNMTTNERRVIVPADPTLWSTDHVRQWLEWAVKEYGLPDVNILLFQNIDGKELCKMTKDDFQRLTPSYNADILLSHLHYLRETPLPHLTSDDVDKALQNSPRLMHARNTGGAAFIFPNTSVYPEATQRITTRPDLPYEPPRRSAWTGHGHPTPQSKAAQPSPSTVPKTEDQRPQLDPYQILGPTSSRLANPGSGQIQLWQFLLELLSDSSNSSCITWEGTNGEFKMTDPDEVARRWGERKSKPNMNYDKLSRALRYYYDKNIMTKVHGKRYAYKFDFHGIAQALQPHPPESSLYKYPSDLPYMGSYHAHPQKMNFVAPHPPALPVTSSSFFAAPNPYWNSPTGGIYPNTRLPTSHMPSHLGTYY
# Procedure, shortened: as §1
# ELF1 = ELF1 (Homo sapiens, UniProt P32519 1-619); settings: protein: recombinant; tags: N-terminal GST; dsDNA, one strand shown
# Procedure, shortened: as §1
# EHF = biological target: T5, EHF (Homo sapiens, UniProt Q9NZC4 1-300); settings: protein: recombinant; tags: N-terminal GST; dsDNA, one strand shown
# T5 sequence: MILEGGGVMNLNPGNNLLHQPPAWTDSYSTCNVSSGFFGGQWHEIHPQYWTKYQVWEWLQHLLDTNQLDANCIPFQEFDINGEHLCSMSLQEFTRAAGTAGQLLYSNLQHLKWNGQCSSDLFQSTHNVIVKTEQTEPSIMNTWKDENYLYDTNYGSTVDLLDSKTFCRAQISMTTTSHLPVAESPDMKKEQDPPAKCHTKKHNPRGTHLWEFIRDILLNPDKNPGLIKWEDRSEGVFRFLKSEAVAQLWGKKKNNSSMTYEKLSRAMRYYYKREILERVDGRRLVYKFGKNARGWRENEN
# Procedure, shortened: as §1
# SPI1 = SPI1 (Homo sapiens, UniProt P17947 1-270); settings: protein: recombinant; tags: N-terminal GST; dsDNA, one strand shown
# Procedure, shortened: as §1
# SPIB = SPIB (Homo sapiens, UniProt Q01892 1-262); settings: protein: recombinant; tags: N-terminal GST; dsDNA, one strand shown
# Procedure, shortened: as §1
# ELK3 = biological target: T6, ELK3 (Homo sapiens, UniProt P41970 1-407); settings: protein: recombinant; tags: N-terminal GST; dsDNA, one strand shown
# T6 sequence: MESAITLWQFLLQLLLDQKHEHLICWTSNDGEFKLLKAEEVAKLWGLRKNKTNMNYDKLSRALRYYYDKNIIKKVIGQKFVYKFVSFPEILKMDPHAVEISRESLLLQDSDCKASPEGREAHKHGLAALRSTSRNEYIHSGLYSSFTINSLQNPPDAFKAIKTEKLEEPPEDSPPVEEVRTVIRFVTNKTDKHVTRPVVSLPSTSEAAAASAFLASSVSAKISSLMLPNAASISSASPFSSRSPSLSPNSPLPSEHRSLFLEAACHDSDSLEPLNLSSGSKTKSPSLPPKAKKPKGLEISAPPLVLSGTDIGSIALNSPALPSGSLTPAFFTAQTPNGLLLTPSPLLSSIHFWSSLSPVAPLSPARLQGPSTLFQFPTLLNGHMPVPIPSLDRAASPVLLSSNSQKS
# Procedure, shortened: as §1
# FEV = biological target: T7, FEV (Homo sapiens, UniProt Q99581 1-238); settings: protein: recombinant; tags: N-terminal GST; dsDNA, one strand shown
# T7 sequence: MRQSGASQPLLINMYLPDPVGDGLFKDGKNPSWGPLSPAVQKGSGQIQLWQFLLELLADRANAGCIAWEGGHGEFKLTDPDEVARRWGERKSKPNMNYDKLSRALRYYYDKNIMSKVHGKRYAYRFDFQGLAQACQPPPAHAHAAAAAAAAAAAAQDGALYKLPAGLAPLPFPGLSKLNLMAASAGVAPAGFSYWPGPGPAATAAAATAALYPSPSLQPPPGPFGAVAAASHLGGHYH
# Procedure, shortened: as §1
# ETV5 = ETV5 (Homo sapiens, UniProt P41161 1-510); settings: protein: recombinant; tags: N-terminal GST; dsDNA, one strand shown
# Procedure, shortened: as §1
# HSF1 = HSF1 (Homo sapiens, UniProt Q00613 1-529); settings: protein: recombinant; tags: N-terminal GST; chain copies: 3; dsDNA, one strand shown
# Procedure, shortened: as §1
# SPIC = biological target: T8, SPIC (Homo sapiens, UniProt Q8N5J4 1-248); settings: protein: recombinant; tags: N-terminal GST; dsDNA, one strand shown
# T8 sequence: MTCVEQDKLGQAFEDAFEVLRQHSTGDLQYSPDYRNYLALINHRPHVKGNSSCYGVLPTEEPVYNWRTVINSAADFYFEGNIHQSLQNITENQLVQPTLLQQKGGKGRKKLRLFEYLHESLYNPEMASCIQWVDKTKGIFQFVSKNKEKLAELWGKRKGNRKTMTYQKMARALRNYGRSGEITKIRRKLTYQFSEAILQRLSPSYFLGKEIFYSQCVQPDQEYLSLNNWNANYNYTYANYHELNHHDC
# Procedure, shortened: as §1
# ELF4 = ELF4 (Homo sapiens, UniProt Q99607 1-663); settings: protein: recombinant; tags: N-terminal GST; dsDNA, one strand shown
# Procedure, shortened: as §1
# ELK4 = biological target: T9, ELK4 (Homo sapiens, UniProt P28324-2 1-405); settings: protein: recombinant; tags: N-terminal GST; dsDNA, one strand shown
# T9 sequence: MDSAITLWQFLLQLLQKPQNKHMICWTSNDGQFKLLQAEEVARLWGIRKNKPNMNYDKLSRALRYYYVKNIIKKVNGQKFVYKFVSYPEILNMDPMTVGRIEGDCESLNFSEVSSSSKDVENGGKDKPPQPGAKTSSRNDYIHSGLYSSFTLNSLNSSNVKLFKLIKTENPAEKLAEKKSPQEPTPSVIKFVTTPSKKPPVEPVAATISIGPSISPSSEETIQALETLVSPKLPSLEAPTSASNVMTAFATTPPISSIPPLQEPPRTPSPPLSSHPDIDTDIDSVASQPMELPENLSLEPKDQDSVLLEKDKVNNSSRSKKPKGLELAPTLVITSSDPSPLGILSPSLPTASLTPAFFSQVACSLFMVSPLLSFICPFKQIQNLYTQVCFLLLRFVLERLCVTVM
# Procedure, shortened: as §1
# ETV2 = biological target: T10, ETV2 (Homo sapiens, UniProt O00321 1-342); settings: protein: recombinant; tags: N-terminal GST; dsDNA, one strand shown
# T10 sequence: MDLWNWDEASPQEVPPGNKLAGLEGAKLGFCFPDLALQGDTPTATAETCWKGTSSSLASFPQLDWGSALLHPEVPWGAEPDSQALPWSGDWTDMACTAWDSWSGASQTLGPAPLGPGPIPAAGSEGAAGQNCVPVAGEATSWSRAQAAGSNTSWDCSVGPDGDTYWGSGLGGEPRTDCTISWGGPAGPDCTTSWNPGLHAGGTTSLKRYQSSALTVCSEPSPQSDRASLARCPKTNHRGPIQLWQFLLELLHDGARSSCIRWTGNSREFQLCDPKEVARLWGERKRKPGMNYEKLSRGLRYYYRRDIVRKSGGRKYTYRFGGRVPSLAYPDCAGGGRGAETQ
# Procedure, shortened: as §1
# ELF3 = biological target: T11, ELF3 (Homo sapiens, UniProt P78545 1-371); settings: protein: recombinant; tags: N-terminal GST; dsDNA, one strand shown
# T11 sequence: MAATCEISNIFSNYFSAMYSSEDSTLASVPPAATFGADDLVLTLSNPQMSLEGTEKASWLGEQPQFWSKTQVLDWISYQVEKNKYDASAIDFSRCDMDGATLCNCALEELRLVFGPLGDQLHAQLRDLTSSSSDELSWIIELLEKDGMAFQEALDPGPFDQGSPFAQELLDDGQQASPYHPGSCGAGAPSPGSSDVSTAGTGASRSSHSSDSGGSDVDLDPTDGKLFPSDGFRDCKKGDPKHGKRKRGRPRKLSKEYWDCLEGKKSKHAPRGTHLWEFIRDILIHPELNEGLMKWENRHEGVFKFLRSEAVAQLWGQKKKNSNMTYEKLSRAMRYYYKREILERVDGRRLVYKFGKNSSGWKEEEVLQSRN
# Procedure, shortened: as §1
# CRX = CRX (Homo sapiens, UniProt O43186 1-299); settings: protein: recombinant; tags: N-terminal GST; dsDNA, one strand shown
# Procedure, shortened: as §1
# ETV1 = ETV1 (Homo sapiens, UniProt P50549 1-477); settings: protein: recombinant; tags: N-terminal GST; dsDNA, one strand shown
# Procedure, shortened: as §1
# Sequence of ELF1 (P32519 whole entry): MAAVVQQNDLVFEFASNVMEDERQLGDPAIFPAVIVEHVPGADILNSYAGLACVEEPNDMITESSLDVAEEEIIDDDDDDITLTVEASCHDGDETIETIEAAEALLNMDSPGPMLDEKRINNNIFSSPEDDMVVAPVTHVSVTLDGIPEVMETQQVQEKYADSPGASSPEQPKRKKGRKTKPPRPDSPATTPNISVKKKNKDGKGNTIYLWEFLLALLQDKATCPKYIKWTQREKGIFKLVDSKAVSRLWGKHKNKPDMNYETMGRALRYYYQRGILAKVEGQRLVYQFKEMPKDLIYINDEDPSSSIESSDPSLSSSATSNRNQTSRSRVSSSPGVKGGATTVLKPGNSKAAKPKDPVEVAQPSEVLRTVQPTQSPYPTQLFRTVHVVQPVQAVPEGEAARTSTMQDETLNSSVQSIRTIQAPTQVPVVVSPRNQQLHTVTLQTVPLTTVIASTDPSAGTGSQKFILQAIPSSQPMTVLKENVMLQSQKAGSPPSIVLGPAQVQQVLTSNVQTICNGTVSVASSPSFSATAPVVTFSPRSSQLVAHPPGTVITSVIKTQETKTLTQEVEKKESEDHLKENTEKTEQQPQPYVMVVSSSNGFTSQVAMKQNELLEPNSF
# Sequence of CRX (O43186 whole entry): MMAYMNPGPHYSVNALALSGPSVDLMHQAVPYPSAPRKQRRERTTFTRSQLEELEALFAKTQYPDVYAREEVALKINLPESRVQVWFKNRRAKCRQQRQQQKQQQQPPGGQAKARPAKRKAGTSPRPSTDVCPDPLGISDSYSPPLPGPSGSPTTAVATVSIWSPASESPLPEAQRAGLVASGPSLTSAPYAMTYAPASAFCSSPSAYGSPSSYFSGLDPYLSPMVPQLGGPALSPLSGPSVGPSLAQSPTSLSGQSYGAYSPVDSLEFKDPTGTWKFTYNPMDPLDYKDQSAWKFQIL
# Sequence of HSF1 (Q00613 whole entry): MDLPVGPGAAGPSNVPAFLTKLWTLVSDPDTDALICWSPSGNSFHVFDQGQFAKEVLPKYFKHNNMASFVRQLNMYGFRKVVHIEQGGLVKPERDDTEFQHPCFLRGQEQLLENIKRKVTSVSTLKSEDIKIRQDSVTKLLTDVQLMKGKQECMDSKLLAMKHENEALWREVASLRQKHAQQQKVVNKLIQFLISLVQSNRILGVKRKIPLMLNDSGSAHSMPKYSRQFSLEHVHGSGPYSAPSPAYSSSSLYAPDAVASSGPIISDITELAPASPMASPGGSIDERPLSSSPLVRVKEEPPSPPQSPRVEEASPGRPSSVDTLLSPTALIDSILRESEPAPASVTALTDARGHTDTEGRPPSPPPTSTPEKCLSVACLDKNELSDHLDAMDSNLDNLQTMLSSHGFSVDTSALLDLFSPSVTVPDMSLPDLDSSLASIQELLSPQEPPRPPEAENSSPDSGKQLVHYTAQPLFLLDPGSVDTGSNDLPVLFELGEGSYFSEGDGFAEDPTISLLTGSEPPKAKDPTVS
# Sequence of ETV1 (P50549 whole entry): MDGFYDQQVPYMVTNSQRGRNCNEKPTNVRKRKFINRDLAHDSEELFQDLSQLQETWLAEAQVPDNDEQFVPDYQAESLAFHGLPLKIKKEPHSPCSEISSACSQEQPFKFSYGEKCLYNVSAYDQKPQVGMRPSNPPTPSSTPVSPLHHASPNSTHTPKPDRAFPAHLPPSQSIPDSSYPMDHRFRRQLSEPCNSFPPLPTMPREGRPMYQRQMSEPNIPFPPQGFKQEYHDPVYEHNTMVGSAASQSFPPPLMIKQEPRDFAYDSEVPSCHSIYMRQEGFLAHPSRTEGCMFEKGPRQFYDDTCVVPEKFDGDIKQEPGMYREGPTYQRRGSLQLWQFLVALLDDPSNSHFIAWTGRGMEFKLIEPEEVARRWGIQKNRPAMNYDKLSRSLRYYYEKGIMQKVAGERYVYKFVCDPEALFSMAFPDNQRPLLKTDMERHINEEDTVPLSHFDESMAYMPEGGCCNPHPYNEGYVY
# Sequence of SPIB (Q01892 whole entry): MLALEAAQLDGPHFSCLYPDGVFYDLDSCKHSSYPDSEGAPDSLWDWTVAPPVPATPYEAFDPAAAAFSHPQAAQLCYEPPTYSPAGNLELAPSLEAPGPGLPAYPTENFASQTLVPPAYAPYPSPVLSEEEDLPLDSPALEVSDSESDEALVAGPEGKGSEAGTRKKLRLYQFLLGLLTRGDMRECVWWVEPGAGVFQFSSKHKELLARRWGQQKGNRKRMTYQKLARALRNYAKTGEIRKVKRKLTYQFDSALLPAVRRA
# Sequence of ETV5 (P41161 whole entry): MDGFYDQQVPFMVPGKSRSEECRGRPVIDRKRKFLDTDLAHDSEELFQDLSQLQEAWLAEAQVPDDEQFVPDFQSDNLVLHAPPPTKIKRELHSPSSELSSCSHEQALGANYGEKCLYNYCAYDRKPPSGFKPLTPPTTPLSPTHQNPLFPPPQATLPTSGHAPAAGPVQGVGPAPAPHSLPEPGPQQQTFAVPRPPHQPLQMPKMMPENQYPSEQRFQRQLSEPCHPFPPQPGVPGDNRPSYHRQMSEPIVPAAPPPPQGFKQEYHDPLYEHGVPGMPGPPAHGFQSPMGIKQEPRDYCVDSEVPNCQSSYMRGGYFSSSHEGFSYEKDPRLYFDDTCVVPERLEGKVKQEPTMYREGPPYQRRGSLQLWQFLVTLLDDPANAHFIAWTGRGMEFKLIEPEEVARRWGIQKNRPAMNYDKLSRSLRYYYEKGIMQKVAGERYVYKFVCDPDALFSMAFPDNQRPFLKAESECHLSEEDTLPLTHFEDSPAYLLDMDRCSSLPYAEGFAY
# Sequence of ELF4 (Q99607 whole entry): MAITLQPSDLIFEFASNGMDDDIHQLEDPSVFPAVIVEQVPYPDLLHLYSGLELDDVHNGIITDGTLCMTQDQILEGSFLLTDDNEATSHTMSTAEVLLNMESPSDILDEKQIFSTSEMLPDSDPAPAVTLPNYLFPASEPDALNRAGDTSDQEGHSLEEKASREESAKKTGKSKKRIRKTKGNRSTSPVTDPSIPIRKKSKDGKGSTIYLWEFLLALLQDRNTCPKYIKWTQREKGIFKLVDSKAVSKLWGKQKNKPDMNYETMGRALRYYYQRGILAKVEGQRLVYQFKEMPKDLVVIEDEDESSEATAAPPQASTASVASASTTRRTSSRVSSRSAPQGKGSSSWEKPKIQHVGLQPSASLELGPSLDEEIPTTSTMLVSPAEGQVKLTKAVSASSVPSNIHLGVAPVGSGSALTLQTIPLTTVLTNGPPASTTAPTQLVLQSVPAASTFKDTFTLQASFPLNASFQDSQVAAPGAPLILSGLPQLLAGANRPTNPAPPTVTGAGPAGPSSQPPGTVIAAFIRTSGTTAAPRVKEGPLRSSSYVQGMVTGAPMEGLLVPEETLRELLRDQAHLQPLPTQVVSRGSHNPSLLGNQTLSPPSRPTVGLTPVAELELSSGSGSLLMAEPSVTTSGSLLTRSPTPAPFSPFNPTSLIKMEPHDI
sequence,measurement,setting,value
TTCAGG,binding signal,FLI1,"1.2 fold enrichment (6-mer frequency, TF over GST control)"
same,binding signal,ELK1,"1.14 fold enrichment (6-mer frequency, TF over GST control)"
same,binding signal,GABPA,"1.15 fold enrichment (6-mer frequency, TF over GST control)"
same,binding signal,ERG,"1.12 fold enrichment (6-mer frequency, TF over GST control)"
same,binding signal,ELF1,"1.1 fold enrichment (6-mer frequency, TF over GST control)"
same,binding signal,EHF,"1.11 fold enrichment (6-mer frequency, TF over GST control)"
same,binding signal,SPI1,"1.22 fold enrichment (6-mer frequency, TF over GST control)"
same,binding signal,SPIB,"1.1 fold enrichment (6-mer frequency, TF over GST control)"
same,binding signal,ELK3,"1.09 fold enrichment (6-mer frequency, TF over GST control)"
same,binding signal,FEV,"1.05 fold enrichment (6-mer frequency, TF over GST control)"
same,binding signal,ETV5,"1.13 fold enrichment (6-mer frequency, TF over GST control)"
same,binding signal,HSF1,"1.22 fold enrichment (6-mer frequency, TF over GST control)"
same,binding signal,SPIC,"1.13 fold enrichment (6-mer frequency, TF over GST control)"
same,binding signal,ELF4,"1.11 fold enrichment (6-mer frequency, TF over GST control)"
same,binding signal,ELK4,"1.19 fold enrichment (6-mer frequency, TF over GST control)"
same,binding signal,ETV2,"1.14 fold enrichment (6-mer frequency, TF over GST control)"
same,binding signal,ELF3,"1.07 fold enrichment (6-mer frequency, TF over GST control)"
same,binding signal,CRX,"1.01 fold enrichment (6-mer frequency, TF over GST control)"
same,binding signal,ETV1,"1.15 fold enrichment (6-mer frequency, TF over GST control)"

# — article PMC7862700, “An all-to-all approach to the identification of sequence-specific readers for epigenetic DNA modifications on cytosine”
